{"source": "the supplement of paper PMC8728848", "binders": {"B1": {"name": "Epa1-NP-mutant-Y228A (Candida glabrata), Q6VBJ0 (protein)", "chain": "MILNPALFLNKCVCIYTTLILLLLTNGGYATSSNDISLASKDPTTFPLGCSPDITTPKKGLSMELYSYDFRKKGSYPCWDAAYLDPNYPRTGYKSHRLLAKVDGVTGNINFYYHATKGCTPQLGHLPASYNYPKPLTMTNFTMLLYGYFRPKVTGFHTFTISADDLLFVNFGAGNAFDCCRRDSSADHFGNYQAYAIWGSKTAKDELTVHLDAGVYYPIRLFYNNREADGALSFTFKTESNENTVSDFSEYFFSLDDTEEGCPGLISYDSSCASVKTSKIIGIDYHTETPNENLVPITKTIYHLGIPCTGTTTTPLCGSGFYDPLANKCVTINTSSTSSVTKTTSHTTSKEVSFHSSISSQKTLIPKSIPSPYGPIKSQSIPTEMETSSEISSSEYAFSDVISTPSHSPYTKKHSSLNSSSYTSTVIHSLTSYSISQGIFSTSLSEQNITSKSSTDKFSTATSMSNNITQSSIIISQFSTNNENYTTTSMHTSSDKISTETLNNSISTTTSILFSNSSTILKNNTTIISSDKDTHYHPVNPTIVCSTNKTEIICASITQPSISNSNNHWSSSVLKFNSTTVRSTLPSSAGSNETSINVPFSSSTESNTSTSSTSTSNSKMVRSTLPSSAGSNETSISVPFSSSTESNTSTSSTSTSNSKMVRSTLPSSAGSNETSINVPFSSSTESNTSTSSTSTSNSKTVRSTPFSSAGIIMTSLSQRNNKSASSYASSNSKCYNTADSCRKVHSTPSYLLTSSYTSEGVDYDCSLVSTKLKINDTNCVNNKHTTKSCLKTSVTTTIPTLEIKTARKSSSNTIGLHSYPTSSPNKSISSAPIIGYISSFKTIKTASPSYQTSDLTTITTITSLNNPGSTAVENTHESNDKSRKTSSNDISSKHSVIKETKDAVESSNKSHQTNTLKCSSIIIASSSHNSYESLGGTTLTLTLSKVYSPQNNDTLPFLEISEVNPSRTVLPESSKMMQYLTSTEERNKTARNTIATNIVSISTFHFEGEGNAIRMGYTQLLLMLIGIIVMNIGT"}}, "assay_in_all_cases": "glycan array binding signal (z-score within array); higher = stronger binding", "details_in_all_cases": "glycan notation: IUPAC condensed, linker removed; mutation: Y228A", "key": {"[1]": {"target": "Gal(b1-3)[Neu5Ac(a2-6)]GalNAc", "summary_of_the_method": "(§1)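 Glycan array data came from 3228 arrays in the Consortium for Functional Glycomics database, and only arrays with an available protein sequence were kept. Glycan names were put into IUPAC-condensed notation, and columns mapping to the same glycan were averaged. The binding signal is a within-array Z-score, averaged across arrays of one protein sequence run at different concentrations or buffers and across linkers. A negative Z-score can be read as non-binding.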"}, "[2]": {"target": "Gal(b1-4)Glc6S", "summary_of_the_method": "as §1"}, "[3]": {"target": "Gal(b1-4)GlcNAc(b1-2)[Gal(b1-4)GlcNAc(b1-6)]Man(a1-6)[GlcNAc(b1-4)][Gal(b1-4)GlcNAc(b1-2)[Gal(b1-4)GlcNAc(b1-4)]Man(a1-3)]Man(b1-4)GlcNAc(b1-4)[Fuc(a1-6)]GlcNAc", "summary_of_the_method": "as §1"}, "[4]": {"target": "Gal(b1-4)GlcNAc(b1-6)Gal(b1-4)GlcNAc", "summary_of_the_method": "as §1"}, "[5]": {"target": "Gal(b1-4)GlcNAc(b1-6)[Gal(b1-4)GlcNAc(b1-3)]GalNAc", "summary_of_the_method": "as §1"}, "[6]": {"target": "Gal3S(b1-3)GalNAc", "summary_of_the_method": "as §1"}, "[7]": {"target": "Gal3S4S(b1-4)GlcNAc", "summary_of_the_method": "as §1"}, "[8]": {"target": "Gal4S6S(b1-4)GlcNAc", "summary_of_the_method": "as §1"}, "[9]": {"target": "Gal6S(b1-3)GlcNAc6S", "summary_of_the_method": "as §1"}, "[10]": {"target": "Gal6S(b1-4)Glc6S", "summary_of_the_method": "as §1"}, "[11]": {"target": "GalNAc(b1-3)Gal(a1-4)Gal(b1-4)GlcNAc", "summary_of_the_method": "as §1"}, "[12]": {"target": "GalNAc3S(b1-4)GlcNAc", "summary_of_the_method": "as §1"}, "[13]": {"target": "Glc(b1-4)Glc", "summary_of_the_method": "as §1"}, "[14]": {"target": "GlcA3S(b1-3)Gal(b1-4)GlcNAc(b1-2)Man", "summary_of_the_method": "as §1"}, "[15]": {"target": "GlcNAc(b1-2)[GlcNAc(b1-6)]Man(a1-6)[GlcNAc(b1-2)Man(a1-3)]Man(b1-4)GlcNAc(b1-4)[Fuc(a1-6)]GlcNAc", "summary_of_the_method": "as §1"}, "[16]": {"target": "GlcNAc(b1-3)Gal(b1-4)GlcNAc(b1-3)Gal(b1-4)GlcNAc(b1-3)Gal(b1-4)GlcNAc(b1-2)Man(a1-3)[GlcNAc(b1-3)Gal(b1-4)GlcNAc(b1-3)Gal(b1-4)GlcNAc(b1-3)Gal(b1-4)GlcNAc(b1-2)Man(a1-6)]Man(b1-4)GlcNAc(b1-4)[Fuc(a1-6)]GlcNAc", "summary_of_the_method": "as §1"}, "[17]": {"target": "GlcNAc(b1-3)[GlcNAc(b1-6)]Gal(b1-4)GlcNAc", "summary_of_the_method": "as §1"}, "[18]": {"target": "GlcNAc(b1-3)[GlcNAc(b1-6)]GalNAc", "summary_of_the_method": "as §1"}, "[19]": {"target": "Man(a1-2)Man(a1-2)Man(a1-6)[Man(a1-3)]Man", "summary_of_the_method": "as §1"}, "[20]": {"target": "Man(a1-3)[Man(a1-6)]Man(a1-6)[Man(a1-3)]Man", "summary_of_the_method": "as §1"}, "[21]": {"target": "Neu5Ac(a2-3)Gal(b1-3)GlcNAc(b1-3)Gal(b1-3)GlcNAc", "summary_of_the_method": "as §1"}, "[22]": {"target": "Neu5Ac(a2-3)Gal(b1-3)[Neu5Ac(a2-6)]GlcNAc(b1-3)[Fuc(a1-3)[Gal(b1-4)]GlcNAc(b1-6)]Gal(b1-4)Glc", "summary_of_the_method": "as §1"}, "[23]": {"target": "Neu5Ac(a2-3)Gal(b1-4)GlcNAc(b1-2)Man(a1-3)[Neu5Ac(a2-6)Gal(b1-4)GlcNAc(b1-2)Man(a1-6)]Man(b1-4)GlcNAc(b1-4)GlcNAc", "summary_of_the_method": "as §1"}, "[24]": {"target": "Neu5Ac(a2-3)Gal(b1-4)GlcNAc(b1-3)Gal", "summary_of_the_method": "as §1"}, "[25]": {"target": "Neu5Ac(a2-3)Gal(b1-4)[Fuc(a1-3)]GlcNAc", "summary_of_the_method": "as §1"}, "[26]": {"target": "Neu5Ac(a2-6)Gal(b1-4)GlcNAc(b1-3)Gal(b1-4)GlcNAc(b1-3)Gal(b1-4)GlcNAc", "summary_of_the_method": "as §1"}, "[27]": {"target": "Neu5Gc(a2-3)Gal(b1-3)GlcNAc", "summary_of_the_method": "as §1"}, "[28]": {"target": "Neu5Gc(a2-3)Gal(b1-3)[Fuc(a1-4)]GlcNAc", "summary_of_the_method": "as §1"}}, "note": "This is one part of a sample in which the strongest signals are shown more often than they occur."}
{"binder": "B1", "values": [{"measurement": "glycan array binding signal (z-score)", "setting": "[1]", "result": 0.209}, {"measurement": "glycan array binding signal (z-score)", "setting": "[2]", "result": 2.93}, {"measurement": "glycan array binding signal (z-score)", "setting": "[3]", "result": 0.803}, {"measurement": "glycan array binding signal (z-score)", "setting": "[4]", "result": 2.72}, {"measurement": "glycan array binding signal (z-score)", "setting": "[5]", "result": 0.637}, {"measurement": "glycan array binding signal (z-score)", "setting": "[6]", "result": -0.153}, {"measurement": "glycan array binding signal (z-score)", "setting": "[7]", "result": -0.259}, {"measurement": "glycan array binding signal (z-score)", "setting": "[8]", "result": -0.16}, {"measurement": "glycan array binding signal (z-score)", "setting": "[9]", "result": 5.91}, {"measurement": "glycan array binding signal (z-score)", "setting": "[10]", "result": 4.82}, {"measurement": "glycan array binding signal (z-score)", "setting": "[11]", "result": -0.145}, {"measurement": "glycan array binding signal (z-score)", "setting": "[12]", "result": -0.321}, {"measurement": "glycan array binding signal (z-score)", "setting": "[13]", "result": -0.246}, {"measurement": "glycan array binding signal (z-score)", "setting": "[14]", "result": -0.24}, {"measurement": "glycan array binding signal (z-score)", "setting": "[15]", "result": 0.217}, {"measurement": "glycan array binding signal (z-score)", "setting": "[16]", "result": -0.139}, {"measurement": "glycan array binding signal (z-score)", "setting": "[17]", "result": -0.235}, {"measurement": "glycan array binding signal (z-score)", "setting": "[18]", "result": -0.277}, {"measurement": "glycan array binding signal (z-score)", "setting": "[19]", "result": -0.127}, {"measurement": "glycan array binding signal (z-score)", "setting": "[20]", "result": -0.287}, {"measurement": "glycan array binding signal (z-score)", "setting": "[21]", "result": -0.295}, {"measurement": "glycan array binding signal (z-score)", "setting": "[22]", "result": -0.172}, {"measurement": "glycan array binding signal (z-score)", "setting": "[23]", "result": -0.237}, {"measurement": "glycan array binding signal (z-score)", "setting": "[24]", "result": -0.11}, {"measurement": "glycan array binding signal (z-score)", "setting": "[25]", "result": -0.209}, {"measurement": "glycan array binding signal (z-score)", "setting": "[26]", "result": -0.307}, {"measurement": "glycan array binding signal (z-score)", "setting": "[27]", "result": -0.069}, {"measurement": "glycan array binding signal (z-score)", "setting": "[28]", "result": -0.119}]}
